Compound activity deposited in PubChem by The Scripps Research Institute Molecular Screening Center.
Shown are actives, neighbours in structure and some others; about 3.4% of the full set was active somewhere.
PAFAH1B2 inh – blocks human PAF acetylhydrolase 1b catalytic subunit 2; recombinant PAFAH1B2, FP-rhodamine activity probe, fluorescence polarization; hit rate 1.2% among 340,000; P68402; inhibition, % at 3.39 µM;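 active = inhibition above the mean of all tested compounds plus 3 SD, cut at about 24% in these data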;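 note: 0% = enzyme with DMSO and 100% = wells lacking PAFAH1B2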
Target sequence (P68402 whole entry, looked up): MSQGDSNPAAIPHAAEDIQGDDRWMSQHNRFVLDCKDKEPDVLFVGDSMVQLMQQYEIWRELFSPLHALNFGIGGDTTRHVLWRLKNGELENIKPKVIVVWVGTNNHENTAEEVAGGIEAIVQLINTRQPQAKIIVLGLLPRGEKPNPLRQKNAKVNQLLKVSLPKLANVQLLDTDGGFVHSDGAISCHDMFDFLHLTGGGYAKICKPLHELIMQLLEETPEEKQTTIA
PAFAH1B3 FP inh – blocks human PAF acetylhydrolase 1B catalytic subunit 3; Q15102; recombinant PAFAH1B3, FP-rhodamine probe, fluorescence polarization; inhibition, % at 3.39 µM; hit rate 0.28% among 340,000;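 active = inhibition above the screen-wide average of all tested compounds plus 3 SD, cut at about 25% in these data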;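 note: 0% = enzyme with DMSO only and 100% = wells lacking PAFAH1B3 protein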
Target sequence (Q15102 whole entry, looked up): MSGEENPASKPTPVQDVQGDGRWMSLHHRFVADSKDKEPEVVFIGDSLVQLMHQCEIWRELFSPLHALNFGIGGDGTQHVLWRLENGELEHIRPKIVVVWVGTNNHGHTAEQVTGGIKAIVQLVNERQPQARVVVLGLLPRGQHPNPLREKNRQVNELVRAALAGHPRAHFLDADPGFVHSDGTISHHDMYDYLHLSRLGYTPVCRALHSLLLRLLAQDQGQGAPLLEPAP
PAFAH2 FP inh – inhibitors of human PAFAH2 | inhibition, % at 3.39 µM | AID 492956 | hit rate 0.99% among 340,000 | recombinant PAFAH2, FP-rhodamine activity probe, fluorescence polarization;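 active = inhibition above the mean over all tested compounds plus 3 SD, cut at about 30% in these data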;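 note: inhibitors block probe labeling of enzyme so polarization drops; 0% = enzyme with DMSO and 100% = wells lacking PAFAH2 protein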
PP1 inh – PP1-alpha (human) inhibition in PP5 counter-screen; P62136; purified PP1alpha, OMFP fluorescence; inhibition, % at 6.7 µM; hit rate 0.9% among 320,000; AID 2235;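 active = inhibition above the mean inhibition of all tested compounds plus 3 SD, computed separately for each screening campaign, cut at about 15% in these data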
PP5 inh – inhibitors of human protein phosphatase 5 (PP5). purified PP5c, OMFP substrate fluorescence. inhibition, % at 6.7 µM. hit rate 0.18% among 320,000. P53041;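 active = inhibition above the campaign's mean inhibition across all tested compounds plus 3 SD, cut at about 9.5% in these data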;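 note: 0% = DMSO only and 100% = 100 µM cantharidin control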
pPAFAH FP inh – pPAFAH (human) enzyme inhibition | AID 463082 | inhibition, % at 3.39 µM | recombinant pPAFAH, FP-rhodamine probe fluorescence polarization | Q13093 | hit rate 1.5% among 330,000;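 active = inhibition above the mean inhibition across the screen plus 3 SD, cut at about 25% in these data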;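 note: inhibitors block binding of the rhodamine activity-based probe so polarization drops; 0% = enzyme with DMSO and 100% = wells lacking pPAFAH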
Active calls of the source: *; . = not tested or not shown; + = active, no number.

SMILES	PAFAH1B2 inh	PAFAH1B3 FP inh	PAFAH2 FP inh	PP1 inh	PP5 inh	pPAFAH FP inh
O=c1cc(-c2ccccc2)nc2cc(-c3ccc(Br)cc3)[nH]n12	8	18	3	5	1	3
COc1ccc(-n2c(SCC(=O)C(C)(C)C)nc3c(sc(=S)n3-c3ccccc3)c2=O)c(OC)c1	3	-2	-3	16*	2	5
CCOc1cc(-c2nn3cnnc3s2)cc(OCC)c1OCC	-4	1	-9	3	1	28*
Cc1ccccc1OCCC(=O)OCC(=O)NNC(=O)c1cccs1	5	5	-4	1	2	25*
C[C@H](CO)N1C[C@H](C)[C@@H](CN(C)C(=O)Nc2ccc(C(F)(F)F)cc2)Oc2c(NC(=O)Nc3ccccc3)cccc2C1=O	57*	-9	-9	.	.	1
COC(=O)CCCC1=CC2=CC(=O)C(C)(OC(=O)c3ccco3)C(=O)C2=CO1 (stereo not drawn)	.	.	.	15	2	47*
CCNC(=O)CSc1nnc(-c2ccc(OC)cc2)n1CC(C)C	0	2	0	2	2	1
CCc1ccc(-c2cc(C)no2)cc1S(=O)(=O)N1CCN(c2ccc(C(C)=O)cc2)CC1	0	-6	7	15*	1	8
CN(C)c1ccc(C(=O)OCC(=O)Nc2ccc(S(N)(=O)=O)cc2)cc1	-3	-10	5	7	1	14
COC(=O)[C@H](Cc1ccccc1)NC(=O)NCc1ccccc1	7	2	7	-2	-2	0
CN(C)C(CNC(=O)c1ccc(S(=O)(=O)Nc2ccccc2)cc1)c1ccco1 (stereo not drawn)	2	6	1	-9	0	29*
Cc1ccc(Nc2nnc(SCC(=O)c3ccc(Br)s3)s2)c(C)c1	-3	-6	-23	17*	3	11
CN(C)c1ccc([C@@H]2[C@@H]([N+](=O)[O-])[C@H]3C=Cc4ccccc4N3[C@H]2C(=O)c2ccc(Cl)cc2)cc1	4	0	8	16*	1	7
O=C(O)c1ccc(CSCc2ccccc2Cl)o1	30*	13	-1	2	-3	4
Cc1ccc(C(=O)OCC(=O)Nc2nc(-c3ccccc3)cs2)cc1NC(=O)c1ccco1	-3	-11	-22	-1	-3	-15
CC1=NN(c2ccccc2)C(=O)/C1=C/c1ccc(Cl)cc1	9	7	14	.	.	.
O=C(O)c1cc(-c2ccco2)nn1-c1ccc(Cl)cc1	6	1	9	.	.	.
O=C(O)c1ccc(NS(=O)(=O)c2ccc3c(c2)C2C=CCC2C(c2ccccc2F)N3)cc1 (stereo not drawn)	17	42*	41*	.	.	.
C=CCn1c(SCC(=O)c2ccc(O)c(O)c2)nnc1-c1ccc(C)cc1	1	10	28	-5	1	28*
CC(O)(CS(=O)(=O)Cc1cccc(C(F)(F)F)c1)C(=O)Nc1cccc(C(F)(F)F)c1 (stereo not drawn)	38*	-3	-7	3	3	2
CCCNC(=O)c1ccc(N2CCC3(CC2)CC(c2cccc(Br)c2)=NO3)c(NC(=O)c2ccccc2)c1	-8	-5	-11	16*	2	-8
Cc1onc(-c2c(F)cccc2Cl)c1C(=O)Nc1cccc2nsnc12	-3	-1	7	-5	1	6
Cc1ccc(CCNC(=O)C2CCCN(S(=O)(=O)c3c(C)noc3C)C2)cc1 (stereo not drawn)	27*	4	6	-1	1	8
O=C(OCc1c(Cl)cccc1Cl)c1cnccn1	7	2	2	3	-1	3
Cc1ccc(C)n1-c1cccc(C(=O)O)c1	.	.	.	14	1	63*
SMILES	PAFAH1B2 inh	PAFAH1B3 FP inh	PAFAH2 FP inh	PP1 inh	PP5 inh	pPAFAH FP inh
COc1ccccc1/C=C/C(=O)Nc1ccc2c(c1)OCCO2	2	6	0	-1	3	8
Clc1ccc(CCNc2nc3ccccc3s2)cc1	27*	1	10	0	4	2
O=C1S/C(=C\c2ccc(O)c([N+](=O)[O-])c2)C(=O)N1c1ccccc1Cl	3	21	27	2	1	34*
CCN1CCN(CC(O)COC(c2ccccc2)c2ccccc2)CC1 (stereo not drawn)	9	4	3	1	3	-1
CNC(=O)COC(=O)c1ccc(NC(=O)CC#N)cc1	3	10	4	-2	0	-3
O=c1[nH]c(CSc2nc3ccccc3o2)nc2c1cnn2-c1ccccc1	10	-6	-8	16*	1	-1
CCCn1c(SCC(=O)c2cc(OC)ccc2OC)nc2c1c(=O)n(C)c(=O)n2C	0	8	9	.	.	.
CC(=O)c1ccc2c(c1)C1C=CCC1C(c1ccncc1)N2 (stereo not drawn)	1	2	16	2	2	13
Cc1cc(-c2ccccc2)c2ccc(NC(=O)C(C)(C)C)nc2n1	33*	14	-13	-2	3	9
O=C(N/C=C/c1ccco1)OCc1ccccc1	-2	10	5	1	1	26*
O=C(Cc1ccc(Br)cc1)NCCc1ccc(F)cc1	26*	-1	0	0	-1	-4
O=C(CSc1nc2nc(-c3cccs3)cc(C(F)(F)F)c2c(=O)[nH]1)Nc1c(F)c(F)c(F)c(F)c1F	-1	-3	-5	5	3	-4
CCC(C)NC(=O)c1ccc(CS(=O)(=O)Cc2ccc(Cl)cc2)o1 (stereo not drawn)	7	12	5	0	0	26*
CCCCn1c(N)c(N(CCC(C)C)C(=O)CN2C(=O)C3CCCCC3C2=O)c(=O)[nH]c1=O (stereo not drawn)	1	10	1	-5	0	1
Cc1cc(=O)oc2c1c(C)nn2-c1ccc(Br)cc1	1	-3	-3	-3	0	5
O=C(COC(=O)Cc1ccsc1)Nc1ccccc1	-3	12	15	1	-1	27*
COc1cccc(CN(C)C(=O)c2cc(S(=O)(=O)NC3CCCCC3)ccc2C)c1	7	-1	10	.	.	34*
CCC(=O)Nc1nonc1-c1nc2ccccc2n1Cc1ccc(Cl)c(Cl)c1	5	5	-3	.	.	.
N/C(=N\OC(=O)CCC1CCCC1)c1ccc([N+](=O)[O-])cc1	29*	4	13	-1	3	7
CNC(=O)COc1ccc(Nc2nnc(-c3ccc(C)c(S(N)(=O)=O)c3)c3ccccc23)cc1	3	9	4	3	3	-2
O=C(COC(=O)CCC(=O)c1ccc(Cl)cc1)NCCc1ccccc1	2	-1	-1	7	0	18
O=C(COc1ccc(Br)cc1)NC(=S)Nc1ccccc1N1CCOCC1	26*	9	-10	0	3	2
N=C1/C(=C\c2ccc(SCc3ccccc3)o2)C(=O)N=C2SC(CC(=O)N3CCOCC3)=NN12	22	2	25	5	0	30*
O=C1NC(=O)/C(=C/c2ccc(-c3cc(C(=O)O)ccc3Cl)o2)S1	8	19	3	3	4	18
COc1cccc2c1C(=O)c1c(O)c3c(c(O)c1C2=O)C[C@@](O)(C(C)=O)C[C@@H]3O[C@H]1C[C@H](N)[C@H](O)[C@H](C)O1	51*	37*	54*	.	.	.
CC(=O)c1ccc(NC(=O)C2CCCC2)cc1	2	-4	1	.	.	.
O=C(COC(=O)COc1ccc(Br)cc1)NCCC1=CCCCC1	30*	-5	-1	2	2	11
O=C(NCC1CCCO1)C(c1ccncc1)N(Cc1cccs1)C(=O)Cn1nnc(-c2ccc(F)cc2)n1 (stereo not drawn)	5	5	5	-2	-2	1
